# Laboratory results reported in the OligoGym collection.
# Molecular target: METRNL
# Assay: pooled miR-30 sensor sort-seq; sequence = guide strand
# Conditions: shRNA
# Also: reference of the scale not given here.
row,Sequence,sensor-assay potency score (higher = more potent)
1,TAGAGTCTGCTCACGCGCAGGT,0.197
2,TTAGTTTGCATTTTACAGCATT,-0.859
3,TTAACGATGAGAGCACCTGTTG,-1.05
4,TGAAGGACCTGATGCACACGGT,-0.842
5,TCGAACGGCGAAGTCGCTGGTG,-0.372
6,TAACGATGAGAGCACCTGTTGG,-0.773
7,TACATCCTCTGGAAGTCCTTGA,0.329
8,ATAGAGTCTGCTCACGCGCAGG,-1.52
9,TGAAGCGTGGGGCACAGCCGAG,-1.51
10,TGGAAGTCCTTGAAGCGTGGGG,-0.538
11,TTTTACAGCATTTCCAATCGGC,0.396
12,TACTGGAAGCCTGTGGTCCTCC,-0.709

# Molecular target: METTL16
# Assay: as above
# Conditions: shRNA
row,Sequence,sensor-assay potency score (higher = more potent)
1,TTCTTCTTTAAGAGCATCCATC,-1.07
2,TTAACGTTTATCAAACACTTAA,-1.21
3,TTTCTCTAATTTTCTTCGCTTA,-0.889
4,TTCTTCGCTTACTTGGTGGTGA,0.819
5,TTGTCCTTGTATCTATTTCTTG,-1.01
6,TTATCAAACACTTAAACAGGTA,-0.44
7,TAAGGCATCGTCCACCTCCTTC,-0.93
8,TTTGCTTACCTAATTCTGCTTC,0.554
9,TTCTTTAAGAGCATCCATCAGG,-0.744
10,TGTATTAACAGAACTAGGCGGA,0.503
11,TAACAAACTCTAATTCACCTCC,0.296
12,TTTAAGAGCATCCATCAGGAGT,-1.04

# Molecular target: METTL21C
# Assay: as above
# Conditions: shRNA
row,Sequence,sensor-assay potency score (higher = more potent)
1,TCATAGTCGGTGCTGAACCTGA,-0.238
2,TTAGATATTTAGATTAACCAGA,-0.625
3,TTAGAAATTAGAAAGTTTCTGC,0.573
4,TGTTGTGTCAAAAACTTGCTTG,0.0873
5,TTCCTGGATGACAATCTCCTTT,-0.999
6,TTCTTCTCAGCCTCTAACCAGC,-1.05
7,TATCTTGTTGGATTCTTCTAGG,-0.565
8,ATCTGTAGGAACAAATTTCTGG,-0.452
9,TAACTCTCTATGGATTCCTGGA,-0.728
10,TAAAAGATTGTATTGAAGGTTT,-0.706
11,TGTAGGAACAAATTTCTGGAGG,-0.694
12,TAGATTAACCAGATAATCTTAA,-0.406

# Molecular target: METTL21D
# Assay: as above
# Conditions: shRNA
row,Sequence,sensor-assay potency score (higher = more potent)
1,TTTGTCTTCTTAGCAACTCATT,-1.33
2,TATAGAACTACATTTGTAGTTA,0.621
3,TTCGTTGTTCATAACAACATAT,-1.05
